# Cycloheximide cs: Cycloheximide Counterscreen for Small Molecule Inhibitors of Shiga Toxin; cell reporter, cycloheximide protein synthesis inhibition counterscreen; max response, %; 300,000 compounds, 12% hits; in the data active = max response mostly above about 13%, no sharp cut-off; inactive = mostly below about 14%; note: read at 38.3 µM for the half of the compounds with a filed dose; 0% is about no effect
# Shiga inhibitor: A qHTS for Small Molecule Inhibitors of Shiga Toxin; Vero cells, Shiga toxin protein synthesis inhibition reporter; inhibition, % at 38.7 µM; 290,000 compounds, 9.2% hits; AID 2315, 2010; in the data active = inhibition mostly above about 28%, no sharp cut-off; inactive = mostly below about 43%; note: 0% is about no effect
# AmpC no deterg: qHTS Inhibitors of AmpC Beta-Lactamase (assay without detergent). P00811. AmpC nitrocefin hydrolysis, absorbance 480 nm, 0.0001% Triton. Potency, µM (series often up to 57.1 µM), for inactives: top-dose activity change, negative = inhibition, most hits filed as inhibitors. 330,000 compounds, 0.52% hits. AID 485341, 2010;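 note: potency is the fitted concentration of half-maximal effect; plate controls were no compound for no effect and no enzyme for full effect; nearly all actives have a fitted effect of over 20% in size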
# Target sequence (P00811 whole entry, looked up): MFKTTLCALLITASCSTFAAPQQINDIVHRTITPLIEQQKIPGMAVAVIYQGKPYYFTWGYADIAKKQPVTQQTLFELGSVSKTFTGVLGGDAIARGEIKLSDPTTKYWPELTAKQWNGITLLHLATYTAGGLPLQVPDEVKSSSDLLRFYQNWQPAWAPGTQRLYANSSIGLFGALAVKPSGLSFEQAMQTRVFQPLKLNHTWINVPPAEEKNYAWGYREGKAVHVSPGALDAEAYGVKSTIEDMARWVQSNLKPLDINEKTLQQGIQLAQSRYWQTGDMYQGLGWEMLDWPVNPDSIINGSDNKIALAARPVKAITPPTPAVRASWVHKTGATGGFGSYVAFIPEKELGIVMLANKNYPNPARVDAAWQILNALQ
#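 AmpC (5.3 nM in the dispensed reagent) in 20 mM phosphate pH 7.0 with 0.01% (detergent screen) or 0.0001% Triton X-100 was preincubated with compounds for 15 min at room temperature. Nitrocefin was then added from an 800 uM solution, and hydrolysis was followed at 480 nm.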
# AmpC inh detg: qHTS Inhibitors of AmpC Beta-Lactamase (assay with detergent). P00811. AmpC hydrolysis of nitrocefin, absorbance 480 nm, 0.01% Triton. Potency, µM (highest dose often 114 µM), for the others: top-dose activity change, negative = inhibition, hits mostly inhibitors. 370,000 compounds, 0.041% hits. AID 485294, 2010;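 note: potency is the fitted concentration of half-maximal effect; 0% = no-compound wells and -100% = no-enzyme wells; nearly all actives have a fitted effect of over 25% in size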
#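 20 mM phosphate pH 7.0 + 0.01% (detergent screen) or 0.0001% Triton X-100; 5.3 nM AmpC reagent; cpd preinc 15 min RT; nitrocefin (800 uM stock) to start; A480 q20 s × 4 min; Activity was normalised to no-enzyme and no-compound control wells.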
# NS1 inh: qHTS Assay for Inhibitors of Influenza NS1 Protein Function. Potency, µM (titrated, usually from 46.1 µM), for the others: top-dose activity, positive = more growth. 270,000 compounds, 0.4% hits. AID 2326, 2010; calls by dose curve; note: potency is the fitted concentration of half-maximal effect; actives are rising curves; nearly all actives have a fitted effect of over 50% in size
#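 In this qHTS, NS1 from influenza A is expressed in budding yeast, where it slows growth. Cells are switched from glucose to 2% galactose medium (pH 6.0, -URA), treated with compound, and growth recovery is read at OD600.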
# Starred values were filed as active, the others as inactive; i = inactive; u = inconclusive; x = no result given; [ ] = remark or other dose. This is one part of a sample in which hits are shown more often than they occur. Unless noted, calls come from the whole dose curve; as a rule, active = well fitted curve in the direction sought with a large enough effect; inconclusive = small, poorly fitted or top-dose-only effect, or another doubt; inactive = no such curve, though single readings can be large; an effect the other way counts as inactive or inconclusive.
SMILES,Cycloheximide cs,Shiga inhibitor,AmpC no deterg,AmpC inh detg,NS1 inh
O=C(O)CCCn1cc(NC(=O)c2ccc(Br)o2)cn1,-2.9,14.6,-10.5%[2.29 µM],0.6%,2.9%
COc1cccc(N2CC(C(=O)Nc3c(C(N)=O)oc4ccccc34)CC2=O)c1 (stereo unspecified),x,x,-1.9%,0.0%,x
Cc1ccc(NC(=O)C(C)C(=O)Nc2ccc(C)cc2)cc1,-3.7,-21.3,-14.8%,0.6%,x
CCn1cc(/C=C(\NC(=O)c2cc(OC)c(OC)c(OC)c2)C(=O)NCCCn2ccnc2)c2ccccc21,x,x,x,17.0%,x
O=C(NCc1ccc(F)cc1)c1ccccc1OCc1ccccc1,-4.3,-9.7,-10.4%,-8.7%,-13.7%
Cc1ccc(OCC(=O)O/N=C(\N)c2ccccn2)cc1C,50.8*,94.8*,19.6%,-0.1%,-3.7%
c1ccc(C2CCC3(CC2)Oc2ccccc2C2CC(c4cccnc4)=NN23)cc1 (stereo unspecified),27.4*,40.4*,-40.2%,u,-15.3%
COC(=O)c1cc2oc3ccccc3c2n1CC(=O)Nc1ccc(F)c(Cl)c1,x,x,x,1.5%,x
Cc1cc(C)n2nc(-c3ccc(Cl)cc3)cc2n1,42.5*,100.5*,27.4%,2.1%,-8.2%
C/C(=N\N1CCN(c2ccccc2)CC1)c1ccccc1O,23.1*,32.6,-10.6%,1.3%,-8.4%
COc1ccccc1C(=O)O/N=C(\N)c1ccccc1Cl,54.7*,118.8*,-18.5%,-21.7%,-34.1%
COc1ccc(Cn2c(O)c(C=Nc3ccc(OC)cc3)c3ccccc3c2=O)cc1,-2.8,-5.7,-17.5%,-13.3%,11.1%
O=C(Oc1ccccc1)c1ccc2nsnc2c1,52.7*,75.1*,-23.7%,-5.8%,-5.6%
COc1cccc(-n2c(=O)c3cc(OC)c(OC)cc3n(CC(=O)Nc3ccc(F)cc3)c2=O)c1,x,x,x,-7.4%,x
N#C/C(C(N)=O)=C1/SC=C(c2ccccc2)N1c1ccccc1,-1.2,-8.7,-14.4%,-4.4%,5.9%
Nc1ncnc(Oc2ccccc2F)c1[N+](=O)[O-],1.1,-12.1,-11.8%,0.8%,1.5%
Cc1ccc2nc(-c3cccc(NC(=O)c4ccco4)c3)[nH]c2c1,50.1*,43.0*,-50.8%,-7.2%,-14.5%
O=C1CCC(C(=O)N2CCSCC2)CN1CCc1cccc(F)c1 (stereo unspecified),14.8*,15.5,-13.2%,3.6%,8.8%
COCCn1c(C)cc(C(=O)COc2cccnc2[N+](=O)[O-])c1C,31.9*,53.3*,10.2%,8.5%,x
Cc1cccc(-n2ncc3c(N(C)C4CCCCC4)ncnc32)c1,90.1*,127.4*,-15.5%,-3.4%,-2.1%
COc1ccccc1C1CC(=O)Oc2cc(C)c(Cl)c(C)c21 (stereo unspecified),-5.4,i,-36.6%,x,x
C[C@H](NC(=O)c1ccccc1)C(=O)OCC(=O)Nc1sccc1C(N)=O,x,x,-17.8%,x,x
Oc1cccc2ccc(/C=C/c3cccs3)nc12,35.8*,67.9*,-25.2%,-0.1%,-207.7%
O=C(Nc1ccccc1)N1CCCC2CCCCC21 (stereo unspecified),45.0*,94.3*,-16.2%,-0.9%,16.1%
CCCCCNc1nc(-c2ccccc2)cs1,41.6*,80.1*,-36.0%,-1.2%,-10.9%
SMILES,Cycloheximide cs,Shiga inhibitor,AmpC no deterg,AmpC inh detg,NS1 inh
Cc1ccc(-n2c(C)cc(C(=O)CSc3nncs3)c2C)cc1,45.4*,105.1*,-37.1%,-7.9%,-143.1%
O=C(N/N=C/c1ccccc1F)c1ccccc1OCc1ccccc1,20.2*,74.5*,-28.6%,u,-5.6%
COc1ccc(C(=O)N/C(=C\c2ccccc2)C(=O)NCc2cccnc2)cc1,-4.4,8.5,-15.6%,-8.3%,16.6%
Cc1ccc(O)c(NC(=O)C2CC(c3c(F)cccc3Cl)=NO2)c1 (stereo unspecified),11.9,27.7,-38.5%,-6.4%,-4.0%
CCS(=O)(=O)n1nc(-c2ccc(C)cc2)nc1N,9.4*,8.8,-25.1%,-12.3%,13.8%
CCNc1ccc2c(Cl)cc(=O)oc2c1,19.5*,22.0,-5.0%,3.4%,-13.8%

# Source: PubChem (National Center for Advancing Translational Sciences (NCATS))
